# Reference: ChEMBL document CHEMBL1961873, “Compounds: GSK PKIS; Assays: Nanosyn kinase panel” (2012)
# Assays:
# [1] = biological target: High affinity nerve growth factor receptor (Homo sapiens) (UniProt P04629); conditions: at 1 µM;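 also: each value is the mean percent inhibition of TRKA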
# [2] = biological target: BDNF/NT-3 growth factors receptor (Homo sapiens) (UniProt Q16620); conditions: at 0.1 µM
# [3] = biological target: BDNF/NT-3 growth factors receptor (Homo sapiens) (UniProt Q16620); conditions: at 1 µM
# [4] = biological target: NT-3 growth factor receptor (Homo sapiens) (UniProt Q16288); conditions: at 0.1 µM
# [5] = biological target: NT-3 growth factor receptor (Homo sapiens) (UniProt Q16288); conditions: at 1 µM
# [6] = biological target: T1, Tyrosine-protein kinase TXK (Homo sapiens) (UniProt P42681); conditions: at 0.1 µM
# T1 sequence (whole entry): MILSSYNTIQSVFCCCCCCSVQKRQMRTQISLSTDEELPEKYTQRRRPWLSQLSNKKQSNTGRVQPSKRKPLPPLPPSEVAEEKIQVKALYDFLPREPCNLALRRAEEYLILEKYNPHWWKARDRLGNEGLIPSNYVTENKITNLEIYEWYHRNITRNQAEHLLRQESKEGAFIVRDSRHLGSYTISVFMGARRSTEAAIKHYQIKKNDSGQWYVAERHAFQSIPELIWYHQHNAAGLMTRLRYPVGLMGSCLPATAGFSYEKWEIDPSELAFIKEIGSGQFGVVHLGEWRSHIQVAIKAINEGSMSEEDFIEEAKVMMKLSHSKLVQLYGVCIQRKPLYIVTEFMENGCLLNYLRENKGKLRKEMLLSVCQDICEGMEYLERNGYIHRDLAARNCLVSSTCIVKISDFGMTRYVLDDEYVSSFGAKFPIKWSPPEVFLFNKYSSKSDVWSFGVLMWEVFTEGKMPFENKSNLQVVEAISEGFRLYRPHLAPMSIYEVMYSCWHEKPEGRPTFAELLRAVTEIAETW
# [7] = biological target: T1, Tyrosine-protein kinase TXK (Homo sapiens); conditions: at 1 µM
# [8] = biological target: Non-receptor tyrosine-protein kinase TYK2 (Homo sapiens) (UniProt P29597); conditions: at 0.1 µM;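 also: each value is a mean of the inhibition readings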
# [9] = biological target: T2, Dual specificity protein kinase TTK (Homo sapiens) (UniProt P33981); conditions: at 1 µM;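 also: reported figures are mean TTK inhibition at 1 µM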
# T2 sequence (whole entry): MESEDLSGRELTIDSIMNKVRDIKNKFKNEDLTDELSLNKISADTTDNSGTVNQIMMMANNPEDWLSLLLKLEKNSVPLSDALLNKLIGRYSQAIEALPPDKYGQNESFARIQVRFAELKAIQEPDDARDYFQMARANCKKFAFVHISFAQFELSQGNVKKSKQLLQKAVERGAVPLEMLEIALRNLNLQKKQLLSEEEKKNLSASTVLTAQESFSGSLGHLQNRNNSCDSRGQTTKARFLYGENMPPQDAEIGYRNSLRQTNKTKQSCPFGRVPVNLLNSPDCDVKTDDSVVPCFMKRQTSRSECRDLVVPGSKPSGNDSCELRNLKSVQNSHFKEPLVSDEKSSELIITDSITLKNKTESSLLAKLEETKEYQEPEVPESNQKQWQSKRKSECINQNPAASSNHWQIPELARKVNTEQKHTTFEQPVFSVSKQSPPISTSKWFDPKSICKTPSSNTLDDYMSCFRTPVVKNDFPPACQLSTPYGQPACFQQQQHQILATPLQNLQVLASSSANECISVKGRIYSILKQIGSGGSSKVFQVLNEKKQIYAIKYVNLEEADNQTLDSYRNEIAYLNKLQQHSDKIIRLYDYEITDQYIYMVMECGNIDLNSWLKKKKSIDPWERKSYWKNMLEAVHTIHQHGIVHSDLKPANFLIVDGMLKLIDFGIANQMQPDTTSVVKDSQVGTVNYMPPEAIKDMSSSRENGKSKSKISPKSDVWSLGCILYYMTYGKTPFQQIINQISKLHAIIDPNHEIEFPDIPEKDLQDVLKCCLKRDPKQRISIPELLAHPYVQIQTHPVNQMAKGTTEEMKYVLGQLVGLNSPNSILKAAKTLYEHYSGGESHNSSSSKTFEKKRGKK
# [10] = biological target: T3, Aurora kinase A (Homo sapiens) (UniProt O14965); conditions: at 0.1 µM
# T3 sequence (whole entry): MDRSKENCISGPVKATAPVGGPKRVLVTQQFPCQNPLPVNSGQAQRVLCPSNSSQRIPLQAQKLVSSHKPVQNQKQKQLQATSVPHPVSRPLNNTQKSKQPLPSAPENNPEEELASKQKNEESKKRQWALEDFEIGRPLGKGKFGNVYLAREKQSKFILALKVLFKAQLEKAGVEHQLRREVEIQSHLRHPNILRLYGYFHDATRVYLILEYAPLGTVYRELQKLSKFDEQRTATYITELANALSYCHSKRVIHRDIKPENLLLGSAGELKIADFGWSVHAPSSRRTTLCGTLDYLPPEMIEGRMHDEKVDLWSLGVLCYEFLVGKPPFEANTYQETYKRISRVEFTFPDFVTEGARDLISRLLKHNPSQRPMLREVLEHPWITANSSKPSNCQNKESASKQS
# [11] = biological target: T3, Aurora kinase A (Homo sapiens); conditions: at 1 µM
# [12] = biological target: Aurora kinase B (Homo sapiens) (UniProt Q96GD4); conditions: at 0.1 µM
# [13] = biological target: Aurora kinase B (Homo sapiens) (UniProt Q96GD4); conditions: at 1 µM
# [14] = biological target: T4, Aurora kinase C (Homo sapiens) (UniProt Q9UQB9); conditions: at 0.1 µM
# T4 sequence (whole entry): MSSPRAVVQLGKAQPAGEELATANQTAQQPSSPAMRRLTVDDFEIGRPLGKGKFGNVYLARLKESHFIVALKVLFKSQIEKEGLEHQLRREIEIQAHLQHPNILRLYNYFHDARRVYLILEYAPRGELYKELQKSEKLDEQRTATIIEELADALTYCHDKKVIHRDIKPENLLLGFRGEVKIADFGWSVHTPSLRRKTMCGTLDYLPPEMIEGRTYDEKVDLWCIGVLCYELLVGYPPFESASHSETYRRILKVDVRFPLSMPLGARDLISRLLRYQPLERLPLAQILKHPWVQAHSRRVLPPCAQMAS
# [15] = biological target: T4, Aurora kinase C (Homo sapiens); conditions: at 1 µM
# [16] = biological target: Serine/threonine-protein kinase 10 (Homo sapiens) (UniProt O94804); conditions: at 0.1 µM
# [17] = biological target: Serine/threonine-protein kinase 10 (Homo sapiens) (UniProt O94804); conditions: at 1 µM
# [18] = biological target: T5, Mitogen-activated protein kinase kinase kinase kinase 2 (Homo sapiens) (UniProt Q12851); conditions: at 0.1 µM
# T5 sequence (whole entry): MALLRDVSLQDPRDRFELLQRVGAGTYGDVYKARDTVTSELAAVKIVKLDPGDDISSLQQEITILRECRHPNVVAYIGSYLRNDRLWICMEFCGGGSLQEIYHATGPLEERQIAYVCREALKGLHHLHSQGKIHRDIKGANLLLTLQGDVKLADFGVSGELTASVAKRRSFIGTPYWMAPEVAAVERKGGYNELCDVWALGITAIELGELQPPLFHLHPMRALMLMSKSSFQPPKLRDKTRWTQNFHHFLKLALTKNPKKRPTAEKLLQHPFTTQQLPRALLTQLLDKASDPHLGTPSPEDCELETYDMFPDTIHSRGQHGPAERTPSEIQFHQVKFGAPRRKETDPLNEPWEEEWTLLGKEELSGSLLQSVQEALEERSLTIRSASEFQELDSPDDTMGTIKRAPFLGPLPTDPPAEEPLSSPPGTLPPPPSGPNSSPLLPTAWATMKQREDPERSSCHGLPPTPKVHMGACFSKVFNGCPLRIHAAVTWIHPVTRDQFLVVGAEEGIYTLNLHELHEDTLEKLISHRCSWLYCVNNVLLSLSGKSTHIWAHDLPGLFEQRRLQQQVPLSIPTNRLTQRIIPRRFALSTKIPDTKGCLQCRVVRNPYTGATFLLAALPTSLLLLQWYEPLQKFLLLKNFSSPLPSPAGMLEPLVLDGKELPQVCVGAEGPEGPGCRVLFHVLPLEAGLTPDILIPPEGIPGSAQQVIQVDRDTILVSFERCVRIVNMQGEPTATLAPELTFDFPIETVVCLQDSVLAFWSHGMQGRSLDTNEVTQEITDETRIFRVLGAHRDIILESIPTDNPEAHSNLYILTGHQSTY
# [19] = biological target: T5, Mitogen-activated protein kinase kinase kinase kinase 2 (Homo sapiens); conditions: at 1 µM
# [20] = biological target: Mitogen-activated protein kinase kinase kinase kinase 4 (Homo sapiens) (UniProt O95819); conditions: at 0.1 µM
# Chain of Mitogen-activated protein kinase kinase kinase kinase 4 (Homo sapiens) (O95819 2-1239 limits assumed): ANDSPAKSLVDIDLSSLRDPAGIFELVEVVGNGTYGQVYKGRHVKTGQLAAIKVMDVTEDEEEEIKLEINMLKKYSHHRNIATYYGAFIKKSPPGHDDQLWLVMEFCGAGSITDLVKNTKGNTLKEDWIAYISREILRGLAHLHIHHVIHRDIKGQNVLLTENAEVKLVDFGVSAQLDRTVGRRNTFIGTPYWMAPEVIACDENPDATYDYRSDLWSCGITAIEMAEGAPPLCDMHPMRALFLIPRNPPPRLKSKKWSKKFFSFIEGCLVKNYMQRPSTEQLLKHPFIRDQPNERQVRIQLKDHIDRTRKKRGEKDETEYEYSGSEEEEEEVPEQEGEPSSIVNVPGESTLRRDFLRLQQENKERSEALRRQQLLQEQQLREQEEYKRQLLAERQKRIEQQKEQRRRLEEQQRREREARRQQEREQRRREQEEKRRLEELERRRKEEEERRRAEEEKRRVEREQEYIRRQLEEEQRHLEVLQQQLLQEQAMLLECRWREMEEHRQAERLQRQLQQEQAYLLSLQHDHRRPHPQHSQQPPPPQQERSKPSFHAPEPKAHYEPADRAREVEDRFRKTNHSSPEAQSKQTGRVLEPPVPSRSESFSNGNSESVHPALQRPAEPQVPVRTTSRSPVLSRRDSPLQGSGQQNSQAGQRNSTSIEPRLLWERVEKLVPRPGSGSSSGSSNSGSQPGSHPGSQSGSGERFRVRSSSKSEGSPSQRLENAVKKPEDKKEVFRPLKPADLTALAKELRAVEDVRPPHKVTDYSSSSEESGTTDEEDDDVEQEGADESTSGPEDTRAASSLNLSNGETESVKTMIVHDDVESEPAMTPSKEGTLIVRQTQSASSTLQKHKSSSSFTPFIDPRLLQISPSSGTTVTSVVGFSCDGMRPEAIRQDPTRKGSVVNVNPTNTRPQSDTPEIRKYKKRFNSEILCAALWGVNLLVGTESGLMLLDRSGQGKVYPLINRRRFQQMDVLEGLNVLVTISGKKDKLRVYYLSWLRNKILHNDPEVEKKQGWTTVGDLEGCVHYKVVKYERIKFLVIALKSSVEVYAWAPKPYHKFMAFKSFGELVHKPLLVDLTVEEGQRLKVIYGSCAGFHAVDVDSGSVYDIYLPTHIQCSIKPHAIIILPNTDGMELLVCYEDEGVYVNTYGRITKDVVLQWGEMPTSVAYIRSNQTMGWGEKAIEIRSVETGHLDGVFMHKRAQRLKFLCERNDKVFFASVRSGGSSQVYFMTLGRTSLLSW
# Chain of BDNF/NT-3 growth factors receptor (Homo sapiens) (Q16620 32-822 limits assumed): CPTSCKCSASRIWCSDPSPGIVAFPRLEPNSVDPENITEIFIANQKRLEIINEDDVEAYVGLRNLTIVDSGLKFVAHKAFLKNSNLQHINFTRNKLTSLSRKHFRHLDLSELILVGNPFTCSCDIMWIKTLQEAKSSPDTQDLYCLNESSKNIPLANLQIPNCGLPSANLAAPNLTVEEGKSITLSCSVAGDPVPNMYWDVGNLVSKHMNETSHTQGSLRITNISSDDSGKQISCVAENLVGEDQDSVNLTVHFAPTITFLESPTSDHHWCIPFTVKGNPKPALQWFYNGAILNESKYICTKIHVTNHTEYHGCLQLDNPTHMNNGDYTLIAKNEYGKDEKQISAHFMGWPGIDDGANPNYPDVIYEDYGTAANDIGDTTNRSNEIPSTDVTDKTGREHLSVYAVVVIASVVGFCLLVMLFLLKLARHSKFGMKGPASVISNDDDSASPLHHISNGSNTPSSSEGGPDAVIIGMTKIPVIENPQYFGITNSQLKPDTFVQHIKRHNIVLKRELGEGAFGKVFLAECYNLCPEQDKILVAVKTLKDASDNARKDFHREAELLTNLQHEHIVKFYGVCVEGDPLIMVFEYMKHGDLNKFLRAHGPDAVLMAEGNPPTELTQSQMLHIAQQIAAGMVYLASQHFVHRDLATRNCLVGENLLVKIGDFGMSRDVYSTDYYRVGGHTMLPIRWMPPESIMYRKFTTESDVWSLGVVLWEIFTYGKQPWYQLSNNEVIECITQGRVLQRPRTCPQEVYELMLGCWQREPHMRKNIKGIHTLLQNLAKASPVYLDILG
# Chain of NT-3 growth factor receptor (Homo sapiens) (Q16288 32-839 limits assumed): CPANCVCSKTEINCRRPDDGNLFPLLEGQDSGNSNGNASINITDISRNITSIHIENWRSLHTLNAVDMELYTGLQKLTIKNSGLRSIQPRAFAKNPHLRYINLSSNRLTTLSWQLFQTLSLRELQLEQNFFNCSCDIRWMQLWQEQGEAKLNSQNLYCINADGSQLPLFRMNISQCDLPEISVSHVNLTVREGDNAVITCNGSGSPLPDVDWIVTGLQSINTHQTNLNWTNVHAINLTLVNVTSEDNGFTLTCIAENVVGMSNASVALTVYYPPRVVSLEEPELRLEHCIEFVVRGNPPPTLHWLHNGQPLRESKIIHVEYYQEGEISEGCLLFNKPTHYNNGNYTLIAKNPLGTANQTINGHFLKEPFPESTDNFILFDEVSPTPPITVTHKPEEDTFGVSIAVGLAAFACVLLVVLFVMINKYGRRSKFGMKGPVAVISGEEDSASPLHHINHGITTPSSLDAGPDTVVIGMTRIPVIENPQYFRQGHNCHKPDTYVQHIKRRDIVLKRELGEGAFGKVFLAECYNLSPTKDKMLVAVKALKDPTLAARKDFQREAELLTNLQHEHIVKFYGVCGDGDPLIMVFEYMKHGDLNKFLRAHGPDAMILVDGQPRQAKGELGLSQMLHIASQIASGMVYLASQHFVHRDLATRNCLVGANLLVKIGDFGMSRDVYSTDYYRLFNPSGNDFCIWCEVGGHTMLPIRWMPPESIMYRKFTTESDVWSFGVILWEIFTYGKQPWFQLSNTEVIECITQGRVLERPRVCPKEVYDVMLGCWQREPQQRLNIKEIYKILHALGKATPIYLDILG
# Chain of High affinity nerve growth factor receptor (Homo sapiens) (P04629 33-796 limits assumed): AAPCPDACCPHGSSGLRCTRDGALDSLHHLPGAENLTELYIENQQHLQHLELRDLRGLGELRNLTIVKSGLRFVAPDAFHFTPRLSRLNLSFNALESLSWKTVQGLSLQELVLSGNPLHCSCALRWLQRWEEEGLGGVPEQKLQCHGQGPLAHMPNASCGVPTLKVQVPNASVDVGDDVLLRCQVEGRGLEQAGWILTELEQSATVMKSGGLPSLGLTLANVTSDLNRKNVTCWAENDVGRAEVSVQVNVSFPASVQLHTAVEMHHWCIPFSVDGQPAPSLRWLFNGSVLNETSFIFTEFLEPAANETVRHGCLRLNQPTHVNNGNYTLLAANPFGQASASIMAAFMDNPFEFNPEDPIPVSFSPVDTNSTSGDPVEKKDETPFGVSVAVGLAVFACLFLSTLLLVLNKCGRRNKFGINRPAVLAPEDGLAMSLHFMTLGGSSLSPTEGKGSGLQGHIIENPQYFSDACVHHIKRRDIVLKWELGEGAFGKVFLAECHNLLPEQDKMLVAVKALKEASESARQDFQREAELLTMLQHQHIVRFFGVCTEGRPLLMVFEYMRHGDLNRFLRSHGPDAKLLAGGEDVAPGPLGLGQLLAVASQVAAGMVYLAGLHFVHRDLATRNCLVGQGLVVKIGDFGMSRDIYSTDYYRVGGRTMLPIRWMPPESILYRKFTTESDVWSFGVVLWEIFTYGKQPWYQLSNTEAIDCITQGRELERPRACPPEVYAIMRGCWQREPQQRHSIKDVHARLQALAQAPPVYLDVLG
# Chain of Non-receptor tyrosine-protein kinase TYK2 (Homo sapiens) (P29597 whole entry): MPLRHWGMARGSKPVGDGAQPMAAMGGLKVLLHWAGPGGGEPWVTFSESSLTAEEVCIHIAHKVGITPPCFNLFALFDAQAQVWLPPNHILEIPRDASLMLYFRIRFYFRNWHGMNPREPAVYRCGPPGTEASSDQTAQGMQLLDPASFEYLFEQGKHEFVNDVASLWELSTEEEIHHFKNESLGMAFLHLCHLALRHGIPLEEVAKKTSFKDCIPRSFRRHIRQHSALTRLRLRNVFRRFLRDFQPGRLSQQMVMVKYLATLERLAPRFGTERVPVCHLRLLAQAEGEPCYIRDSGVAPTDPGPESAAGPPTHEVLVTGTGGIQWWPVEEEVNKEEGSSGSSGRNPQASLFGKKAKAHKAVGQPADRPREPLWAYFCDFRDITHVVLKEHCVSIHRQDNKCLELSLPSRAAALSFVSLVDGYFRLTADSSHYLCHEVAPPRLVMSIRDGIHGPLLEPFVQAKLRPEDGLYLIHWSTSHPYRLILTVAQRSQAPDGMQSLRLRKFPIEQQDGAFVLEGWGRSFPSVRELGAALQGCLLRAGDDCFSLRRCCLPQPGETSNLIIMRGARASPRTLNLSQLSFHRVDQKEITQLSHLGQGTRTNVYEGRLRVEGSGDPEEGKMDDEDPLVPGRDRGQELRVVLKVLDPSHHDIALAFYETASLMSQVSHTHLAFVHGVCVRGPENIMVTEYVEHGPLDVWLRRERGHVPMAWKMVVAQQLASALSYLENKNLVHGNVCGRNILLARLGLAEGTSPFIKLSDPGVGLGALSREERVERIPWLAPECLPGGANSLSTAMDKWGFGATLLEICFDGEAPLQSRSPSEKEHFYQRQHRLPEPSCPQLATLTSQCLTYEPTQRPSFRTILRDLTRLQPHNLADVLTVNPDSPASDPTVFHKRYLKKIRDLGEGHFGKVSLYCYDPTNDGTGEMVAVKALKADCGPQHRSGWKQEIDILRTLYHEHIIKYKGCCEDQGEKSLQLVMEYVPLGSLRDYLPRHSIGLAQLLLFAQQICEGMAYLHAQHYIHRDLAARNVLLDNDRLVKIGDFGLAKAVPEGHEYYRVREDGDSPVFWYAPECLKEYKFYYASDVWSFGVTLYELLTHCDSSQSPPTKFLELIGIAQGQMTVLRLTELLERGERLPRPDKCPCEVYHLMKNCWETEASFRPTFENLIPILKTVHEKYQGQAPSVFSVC
Compound,inhibition [1],inhibition [2],inhibition [3],inhibition [4],inhibition [5],inhibition [6],inhibition [7],inhibition [8],inhibition [9],inhibition [10],inhibition [11],inhibition [12],inhibition [13],inhibition [14],inhibition [15],inhibition [16],inhibition [17],inhibition [18],inhibition [19],inhibition [20]
COc1cc(C)c(NC(=O)CN(C)C)cc1Nc1nc(Nc2cccc(F)c2C(N)=O)c2cc[nH]c2n1,13%,2.25%,1.27%,2.83%,4.14%,0.4%,-0.74%,1%,53.5%,2.06%,13.5%,-2.09%,6.07%,-0.55%,12.3%,2.47%,3.17%,9.71%,43.9%,4.26%
Cn1cc(C=C2C(=O)Nc3cccnc32)c2ccccc21,66%,25.3%,75.5%,20.5%,71.6%,2.53%,6.47%,-0.05%,22.8%,5.95%,57%,7.66%,55.1%,5.21%,62.6%,3.81%,12%,2.96%,17.9%,6.66%
O=C1NC(=O)C(c2ccc(Cl)cc2)=C1Nc1ccc(Cl)c(C(=O)O)c1,0.46%,1.23%,0.65%,-1.8%,-0.55%,-0.87%,1.12%,0.04%,-3.54%,-3.12%,4.76%,-0.14%,2.81%,-1.78%,-3.59%,-1.94%,-1.03%,0.42%,2.85%,-1.56%
Fc1cccc(COc2ccc(Nc3ncnc4sc(-c5cccs5)cc34)cc2Cl)c1,2.88%,1.85%,1.29%,1.21%,1.03%,2.2%,0.81%,-0.26%,2.5%,1.44%,2.05%,1.14%,6.42%,1.7%,7.89%,2.84%,4.63%,-0.64%,1.65%,1.29%
CCn1c(-c2nonc2N)nc2c(C#CC(C)(C)O)nc(CN3CCCC3)cc21,-1.66%,-0.98%,-0.47%,-1.68%,-2.34%,1.55%,2.08%,3.47%,5.1%,0.54%,3.35%,0.07%,4.15%,0.15%,23.3%,-1.82%,1.24%,1.94%,1.87%,1.68%
CCn1c(-c2nonc2N)nc2cncc(C(=O)N3CC[C@H](N)C3)c21,2.78%,4.37%,3.61%,2.56%,3.15%,3.09%,2.08%,-0.69%,2.6%,3.07%,3.21%,2.84%,6.38%,1.58%,-2.29%,4.37%,12%,0.43%,2.34%,5.42%
NS(=O)(=O)c1cccc(-c2ccc3c(NC(=O)C4CC4)n[nH]c3c2)c1,1.21%,0.07%,2.04%,0.11%,3.65%,-2.48%,-2.41%,0.42%,2.12%,-1.3%,14.4%,1.82%,1.24%,-1.44%,2.43%,1.33%,7.09%,2.11%,7.37%,1.63%
Cc1nn(C)c2cc(N(C)c3ccnc(Nc4cccc(S(N)(=O)=O)c4)n3)ccc12,6.3%,2.64%,11.7%,2.83%,12.3%,53.5%,79.2%,-1.02%,26.4%,20%,89.8%,7.86%,47.5%,13.3%,93%,13.3%,51.4%,7.42%,30.9%,53.7%
CC(C)=Cc1cccc2c1/C(=N/Nc1ccc(S(N)(=O)=O)cc1)C(=O)N2,51.5%,22.4%,75.3%,23.6%,77.2%,3.64%,12.9%,3.75%,51.7%,25.6%,93.1%,8.72%,45%,5.14%,65.6%,1.18%,10.2%,1.89%,6.11%,3.27%
COc1ccc2cc(-c3c(-c4ccncc4)nc(-c4ccc([S+](C)[O-])cc4)n3C)ccc2c1 (stereo not drawn),1.74%,0.67%,1.15%,0.11%,1.86%,1.4%,4.06%,-2.53%,7.86%,3.45%,9.25%,4.15%,11%,2.18%,15.4%,36%,78.4%,0.6%,0.64%,2.59%
COc1ccc(-c2nn3ncccc3c2-c2ccnc(Nc3ccc(Cl)c(C(F)(F)F)c3)n2)cc1,-1.35%,-0.25%,2.61%,-0.42%,2.6%,3.13%,3.03%,-2.93%,5%,1.01%,6.68%,4.71%,2.65%,0.61%,-3.91%,4.44%,10.5%,0.35%,0.58%,3.81%
COc1ccc(-c2coc3ncnc(N)c23)cc1,2.06%,2.05%,1.62%,2.53%,2.68%,2.99%,6.19%,-3.01%,11.5%,3.09%,7.06%,3.4%,8.81%,1.56%,15.3%,3.11%,8.06%,1.83%,6.08%,4.43%
COc1ccc(COc2ccc(Cc3cnc(N)nc3N)cc2OC)cc1,50%,25.7%,75.4%,,,4.15%,4.97%,3.75%,3.14%,4.1%,2.3%,3.53%,4.95%,2.97%,16.2%,5.28%,7.31%,3.72%,3.99%,0.34%
COC(=O)Nc1nc2cc(Oc3ccc(NC(=O)Nc4cccc(C(=O)O)c4)cc3)ccc2[nH]1,3.47%,0.82%,1.02%,1.95%,3.8%,-2.97%,1.48%,1.17%,9.64%,-1.89%,12.8%,-1.26%,9.37%,0.03%,37.7%,0.65%,7.1%,0.68%,1.11%,0.99%
